According to PubChem BioAssay (NCI):
The panel holds about 83,000 compounds, 20% with a hit somewhere; the sample as a whole holds those more often.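 For each line, cells grew in 96-well plates with the test compound present at a single concentration for 48 hours.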 Unmarked numbers belong to inactive results. The source made the active and inactive calls. The calls were made as follows: active = growth percent below 10; inactive = the rest.

Tested on: MDA-MB-468 breast
Assay: NCI-60 one-dose screen, 48 h (100 = growth as untreated, 0 = no growth, -100 = all killed)
Details: 10 µM unless noted

Row | SMILES | growth
1 | Cc1ccc(NC(=O)C2CCC(CN3CCN(C)CC3)CC2)cc1Nc1nccc(-c2cccnc2)n1 (stereo unspecified) | 94.8%
2 | Fc1ccc(-c2cc3nc(C(Cl)Cl)nc(-c4ccco4)n3n2)cc1 | -43.6% (active)
3 | COc1cc(/C=N/NC(=O)c2ccccc2Nc2cccc(C(F)(F)F)c2)cc(OC)c1OC | -20.8% (active)
4 | COC(=O)[C@H](NC(=O)C1(C)CCC[C@]2(C)[C@H]3C[C@H]4C(C(C)C)=C[C@]3(CC[C@@H]12)[C@@H]1C(=O)CCC(=O)[C@@H]14)C(C)C (stereo partly specified) | 101%
5 | COc1cc(C(=O)/C=C/c2cn(-c3ccccc3)nc2-c2cccc(Nc3ccnc4cc(Cl)ccc34)c2)cc(OC)c1OC | 71.7%
6 | CC(=O)Nc1ccc(/C=C/C(=O)c2ccccc2)cc1 | 52%
7 | Nc1ncc(-c2ccc3ncnc(NCc4ccccc4)c3c2)cn1 | -11.7% (active)
8 | CCOc1nc(-c2ccccc2)cc2c(O)c(C(=O)n3nc(C)cc3C)[nH]c(=O)c12 | 99.1%
9 | Cc1ccc(C(=O)N/N=C/c2cccc(Oc3ccccc3)c2)cn1 | 58.6%
10 | CC1=C/C(O)CC(=O)Cc2nc(co2)C(=O)N2CCC=C2C(=O)OC(C(C)C)C(C)/C=C\C(=O)NC/C=C\1 (stereo unspecified) | 54.5%
11 | CCNc1nc2cc(Nc3ccnc4cc(Cl)ccc34)ccc2o1 | 41.2%
12 | CCCCCCNC(=O)Oc1ccc(/C(=C(/CC)Cc2ccccc2)c2ccc(OCCN(CC)CC)cc2)cc1 | 64.4%
13 | COc1ccc(C(=O)C2CC2c2ccc(Cl)cc2)cc1 (stereo unspecified) | 98.3%
14 | CC(=O)Nc1nc(C)c(C(=O)NNC(=O)Nc2ccccc2)s1 | 61.4%
15 | CCOC(=O)c1c(Nc2nc3ccccc3s2)sc2c1CCC(=O)C2 | 94.8%
16 | COc1ccc(S(=O)(=O)NCCCNc2nccc(-n3cnc4ccccc43)n2)cc1 | 77.2%
17 | Cc1ccc(-c2nc(C#N)c(S(=O)(=O)N(C)C)o2)cc1 | 81.6%
18 | CN(C[C@H]1Cc2c(cccc2N2CCN(c3ncccn3)CC2)CN1)[C@H]1CCCc2cccnc21 | 37.6%
19 | COc1cc(C(=O)n2nc(N)c3c(C)cc(C)nc32)cc(OC)c1OC | 20.3%
20 | COc1cc(-c2cc(C(=O)N3CCN(C(=O)c4ccccc4NCc4ccco4)CC3)nc3cc(-c4ccccc4)nn23)cc(OC)c1OC | 0.207% (active)
21 | CCCCC/C=C/C(C)=C/C1CC(C)C/C=C/CCC(O)C(OC(N)=O)CCC(C)CC(O)C(C)C(=O)O1 (stereo unspecified) | 94.9%
